Inconclusive results are not listed. The source made the active and inactive calls. Unless noted, the call rests on the fitted dose curve; in most records, active means well fitted curve in the direction sought with a large enough effect in the repeat runs; inconclusive means weak or mixed curves; inactive means no such curve, though single readings can be large; an effect the other way counts as inactive or inconclusive.

Test [1] deals with Aryl hydrocarbon receptor (Homo sapiens) (UniProt P35869). The test can be described thus: qHTS assay to identify small molecule that activate the aryl hydrocarbon receptor (AhR) signaling pathway (AID 743085). Further: nearly all actives have a fitted effect of over 15% in size. Further: potency means the concentration at half of the fitted maximal effect.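 On activation: HG2L7.5c1 human HepG2 liver cells with stably integrated DRE-driven firefly reporter; series mostly up to about 70 µM.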 In a few lines:
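HepG2 cells (HG2L7.5c1) stably carrying a firefly luciferase reporter driven by 20 dioxin responsive elements were exposed to compound for 24 h at 37C after a 5 h settling period; luminescence rise (ONE-Glo) indicated activation.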
In general terms: qHTS replaces the single test concentration by a dilution series.

A short description of test [2]: qHTS assay to identify small molecule that activate the aryl hydrocarbon receptor (AhR) signaling pathway - cell viability counter screen (AID 743086).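 Further: HepG2 liver cells carrying the AhR DRE luciferase reporter; series mostly up to about 70 µM; nearly all actives have a fitted effect of over 45% in size.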 The essentials:
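Cytotoxicity counter screen: CellTiter-Fluor signal (30 min, 37 C) in 4000 HepG2 cells/well carrying the DRE-luciferase reporter, following 24 h compound exposure at 37 C.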

Test [3] deals with Peroxisome proliferator-activated receptor gamma (Homo sapiens) (UniProt P37231). Put plainly: qHTS assay to identify small molecule agonists of the peroxisome proliferator-activated receptor gamma (PPARg) signaling pathway (AID 743094; active means well fitted activation curve with a large enough effect in the signal ratio in the repeat runs, not every such curve was filed as active; the % refers to the signal ratio). The essentials:
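Reporter activation was scored by fluorescence of cleaved LiveBLAzer B/G substrate (1 h, room temperature) in PPARg-bla HEK293H cells previously treated 17 h at 37C with DMSO-dissolved compounds.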

Test [4] can be described thus: qHTS assay to identify small molecule antagonists of the peroxisome proliferator-activated receptor gamma (PPARg) signaling pathway - cell viability counter screen (AID 743194). Further: nearly all actives have a fitted effect of over 55% in size. The following applies: Potency: co-treated with 50 nM rosiglitazone. The essentials: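 Viability was measured as CellTiter-Glo luminescence in GeneBLAzer PPARg UAS-bla HEK293H cells. These cells had been exposed 17 h at 37 C to compounds together with rosiglitazone at 50 nM final, with the beta-lactamase readout taken in the same wells.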

Test [5] is described as follows: qHTS assay for small molecule agonists of the antioxidant response element (ARE) signaling pathway (AID 743202; active means well fitted activation curve with a large enough effect in the signal ratio in the repeat runs, not every such curve was filed as active; the % refers to the signal ratio). In a few lines: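 After 16 hours of compound treatment at 37 C, HepG2 cells with a stably integrated ARE-driven beta-lactamase reporter were loaded 2 hours at room temperature with LiveBLAzer B/G FRET substrate and fluorescence intensity measured.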
Test [6] can be described thus: qHTS assay for small molecule agonists of the antioxidant response element (ARE) signaling pathway - cell viability counter screen (AID 743203; calls by dose curve; further: nearly all actives have a fitted effect of over 55% in size). In a few lines: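 Viability counter screen: stably transfected ARE-bla HepG2 line, 16 hrs compound exposure at 37C/5% CO2, ATP-based CellTiter-Glo luminescence measured in the reporter wells.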
Test [7] can be described thus: qHTS assay for small molecule activators of the heat shock response signaling pathway - cell viability counter screen (AID 743209). Further: nearly all actives have a fitted effect of over 50% in size. In a few lines: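 Viability of HSE-bla HeLa cells is measured with CellTiter-Glo in the wells already used for the reporter read. Compound exposure lasts 5 h at 37 C, and luminescence is read after 30 min at room temperature.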
Test [8] is described as follows: qHTS assay for small molecule activators of the heat shock response signaling pathway (AID 743210; active means well fitted activation curve with a large enough effect in the signal ratio in the repeat runs, with a control signal flat, not every such curve was filed as active; the % refers to the signal ratio; further: series mostly up to about 63 µM). In a few lines:
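Compound exposure lasted 5 h at 37 C in HeLa cells carrying a heat-shock-element-driven beta-lactamase reporter. Read-out: fluorescence intensity after 2.5 h room-temperature loading with LiveBLAzer B/G FRET substrate.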

Test [9] can be described thus: qHTS assay to identify small molecule agonists of the peroxisome proliferator-activated receptor delta (PPARd) signaling pathway - cell viability counter screen (AID 743211). Further: nearly all actives have a fitted effect of over 55% in size. The essentials: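 PPARd-bla HEK293H cells (UAS-beta-lactamase reporter) were treated with compounds for 17 h at 37 C. Viability was then read in the same wells by CellTiter-Glo luminescence after 30 min at room temperature.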

Test [10] deals with Peroxisome proliferator-activated receptor delta (Homo sapiens) (UniProt Q03181). Put plainly: qHTS assay to identify small molecule agonists of the peroxisome proliferator-activated receptor delta (PPARd) signaling pathway (AID 743212; calls by dose curve). The essentials: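 Beta-lactamase reporter readout: a ratiometric FRET signal from the LiveBLAzer substrate after 2 h at room temperature. Compound exposure at 37 °C in PPARδ-bla HEK293H cells driven by an upstream activator sequence.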

Test [11] in a line: qHTS assay to identify small molecule antagonists of the peroxisome proliferator-activated receptor delta (PPARd) signaling pathway - cell viability counter screen (AID 743213). Further: nearly all actives have a fitted effect of over 50% in size. In a few lines: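 Viability counter-screen, qHTS format: PPARd-bla HEK293H, L165041 300 nM final, 17 h compound exposure at 37 C, CellTiter-Glo luminescence after 30 min RT.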
Test [12] concerns the target Bile acid receptor (Homo sapiens) (UniProt Q96RI1). Put plainly: qHTS assay to identify small molecule antagonists of the farnesoid-X-receptor (FXR) signaling pathway (AID 743217; active means well fitted inhibition curve with a large enough effect in the signal ratio in the repeat runs, not every such curve was filed as active; the % refers to the signal ratio). In a few lines: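 Screen of the Tox21 10K library in quantitative HTS format using FXR-UAS-bla HEK 293T reporter cells. Agonist chenodeoxycholic acid, 50 uM final, added with compounds; 16 h incubation at 37 °C; beta-lactamase FRET fluorescence measured.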

A short description of test [13]: qHTS assay to identify small molecule agonists of the farnesoid-X-receptor (FXR) signaling pathway - cell viability counter screen (AID 743218). Further: nearly all actives have a fitted effect of over 45% in size. In a few lines: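 Viability of FXR-bla HEK 293T cells is measured by ATP-based CellTiter-Glo luminescence following 16 h compound treatment at 37 C and a prior 2 h room-temperature beta-lactamase substrate step.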
The nature of test [14]: qHTS assay to identify small molecule antagonists of the farnesoid-X-receptor (FXR) signaling pathway - cell viability counter screen (AID 743221; active means well fitted cell-killing curve with a large enough effect in the repeat runs, not every such curve was filed as active; further: nearly all actives have a fitted effect of over 50% in size). In a few lines: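 FXR-UAS-bla HEK 293T cells were treated with test compounds plus chenodeoxycholic acid (50 uM final) for 16 h at 37 C. Cell viability in the same wells was then read as CellTiter-Glo luminescence after 30 min at room temperature.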

Test [15] is described as follows: qHTS assay to identify small molecule agonists of the vitamin D receptor (VDR) signaling pathway - cell viability counter screen (AID 743224). Further: series mostly up to about 63 µM; nearly all actives have a fitted effect of over 50% in size. The essentials:
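Compounds were pin-transferred onto VDR-bla cells plated 4 h earlier; following 16 h incubation at 37C, cell viability was quantified by CellTiter-Glo luminescence after 30 min at room temperature.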

For test [16], the target named is Peroxisome proliferator-activated receptor gamma (Homo sapiens) (UniProt P37231). The test can be described thus: qHTS assay to identify small molecule antagonists of the peroxisome proliferator-activated receptor gamma (PPARg) signaling pathway (AID 743191; calls by dose curve; further: series mostly up to about 63 µM; nearly all actives have a fitted effect of over 30% in size). In a few lines:
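Beta-lactamase reporter under UAS control in HEK293H PPARg-bla cells; compound treatment 17 h at 37C. Read-out: fluorescence intensity after 1 h room-temperature incubation with LiveBLAzer B/G FRET substrate.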

For test [17], the target named is Vitamin D3 receptor (Homo sapiens) (UniProt P11473). The test can be described thus: qHTS assay to identify small molecule agonists of the vitamin D receptor (VDR) signaling pathway (AID 743222; calls by dose curve). The essentials: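 Fluorescence from cleaved LiveBLAzer B/G FRET substrate served as readout. VDR-bla cells had been treated 16 h at 37C with test compounds in DMSO, following a 4 h settling period, and substrate was loaded for 2 h at RT.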

For test [18] the target is unchanged. The test can be described thus: qHTS assay to identify small molecule antagonists of the vitamin D receptor (VDR) signaling pathway (AID 743223; active means well fitted inhibition curve with a large enough effect in the signal ratio in the repeat runs, not every such curve was filed as active; the % refers to the signal ratio). In a few lines:
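VDR-bla cells were plated, incubated 4 h at 37C, then given compound and 1alpha,25-dihydroxyvitamin D3 (3 nM final). After 16 h at 37C, LiveBLAzer B/G FRET substrate was added for 2 h at room temperature and fluorescence read.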

Test [19] has as its target Peroxisome proliferator-activated receptor delta (Homo sapiens) (UniProt Q03181). The test can be described thus: qHTS assay to identify small molecule antagonists of the peroxisome proliferator-activated receptor delta (PPARd) signaling pathway (AID 743215; active means well fitted inhibition curve with a large enough effect in the signal ratio in the repeat runs, not every such curve was filed as active; the % refers to the signal ratio;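 further: cells stimulated with agonist L165041 at 300 nM final during compound exposure; series mostly up to about 62 µM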). In a few lines:
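Plated HEK293H PPARd-bla cells rested 5 h at 37 C and 5% CO2. Compound, then agonist L165041 at 300 nM final, was added; 17 h at 37 C followed. Substrate loading, 2 h room temperature, fluorescence measured.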

Test [20] addresses Bile acid receptor (Homo sapiens) (UniProt Q96RI1). The test can be described thus: qHTS assay to identify small molecule agonists of the farnesoid-X-receptor (FXR) signaling pathway (AID 743220; active means well fitted activation curve with a large enough effect in the signal ratio in the repeat runs, not every such curve was filed as active; the % refers to the signal ratio). The essentials: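 FXR-UAS-bla HEK 293T cells carrying a UAS-driven beta-lactamase reporter were plated for 5 h at 37C/5% CO2, then exposed to DMSO-dissolved Tox21 10K compounds for 16 h at 37C. A LiveBLAzer B/G FRET substrate was loaded for 2 h at room temperature before fluorescence reading.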

Chain of Bile acid receptor (Homo sapiens) (Q96RI1 whole entry, looked up): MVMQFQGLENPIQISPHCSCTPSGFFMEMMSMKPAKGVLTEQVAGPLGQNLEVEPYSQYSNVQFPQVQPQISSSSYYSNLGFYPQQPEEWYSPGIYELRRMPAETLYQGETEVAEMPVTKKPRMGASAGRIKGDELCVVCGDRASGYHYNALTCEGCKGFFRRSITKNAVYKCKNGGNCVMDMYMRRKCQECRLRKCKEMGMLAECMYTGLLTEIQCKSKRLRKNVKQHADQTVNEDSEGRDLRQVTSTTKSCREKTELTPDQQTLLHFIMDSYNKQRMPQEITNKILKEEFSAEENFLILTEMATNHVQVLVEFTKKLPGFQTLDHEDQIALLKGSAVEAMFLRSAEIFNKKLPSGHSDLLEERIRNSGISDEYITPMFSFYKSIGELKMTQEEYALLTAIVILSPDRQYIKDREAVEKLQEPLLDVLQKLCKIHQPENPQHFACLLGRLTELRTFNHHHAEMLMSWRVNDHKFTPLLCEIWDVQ
Chain of Vitamin D3 receptor (Homo sapiens) (P11473 whole entry, looked up): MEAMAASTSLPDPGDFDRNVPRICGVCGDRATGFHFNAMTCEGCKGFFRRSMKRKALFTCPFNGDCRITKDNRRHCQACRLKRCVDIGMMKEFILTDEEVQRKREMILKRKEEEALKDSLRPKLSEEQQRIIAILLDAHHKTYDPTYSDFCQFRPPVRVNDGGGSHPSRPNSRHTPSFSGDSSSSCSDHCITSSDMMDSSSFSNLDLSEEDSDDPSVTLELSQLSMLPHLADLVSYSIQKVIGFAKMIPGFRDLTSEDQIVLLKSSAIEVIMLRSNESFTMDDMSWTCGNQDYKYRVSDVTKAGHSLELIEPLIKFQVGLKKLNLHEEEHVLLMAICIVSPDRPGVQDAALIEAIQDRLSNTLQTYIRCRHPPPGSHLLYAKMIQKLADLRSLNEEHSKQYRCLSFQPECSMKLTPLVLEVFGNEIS
Chain of Aryl hydrocarbon receptor (Homo sapiens) (P35869 whole entry, looked up): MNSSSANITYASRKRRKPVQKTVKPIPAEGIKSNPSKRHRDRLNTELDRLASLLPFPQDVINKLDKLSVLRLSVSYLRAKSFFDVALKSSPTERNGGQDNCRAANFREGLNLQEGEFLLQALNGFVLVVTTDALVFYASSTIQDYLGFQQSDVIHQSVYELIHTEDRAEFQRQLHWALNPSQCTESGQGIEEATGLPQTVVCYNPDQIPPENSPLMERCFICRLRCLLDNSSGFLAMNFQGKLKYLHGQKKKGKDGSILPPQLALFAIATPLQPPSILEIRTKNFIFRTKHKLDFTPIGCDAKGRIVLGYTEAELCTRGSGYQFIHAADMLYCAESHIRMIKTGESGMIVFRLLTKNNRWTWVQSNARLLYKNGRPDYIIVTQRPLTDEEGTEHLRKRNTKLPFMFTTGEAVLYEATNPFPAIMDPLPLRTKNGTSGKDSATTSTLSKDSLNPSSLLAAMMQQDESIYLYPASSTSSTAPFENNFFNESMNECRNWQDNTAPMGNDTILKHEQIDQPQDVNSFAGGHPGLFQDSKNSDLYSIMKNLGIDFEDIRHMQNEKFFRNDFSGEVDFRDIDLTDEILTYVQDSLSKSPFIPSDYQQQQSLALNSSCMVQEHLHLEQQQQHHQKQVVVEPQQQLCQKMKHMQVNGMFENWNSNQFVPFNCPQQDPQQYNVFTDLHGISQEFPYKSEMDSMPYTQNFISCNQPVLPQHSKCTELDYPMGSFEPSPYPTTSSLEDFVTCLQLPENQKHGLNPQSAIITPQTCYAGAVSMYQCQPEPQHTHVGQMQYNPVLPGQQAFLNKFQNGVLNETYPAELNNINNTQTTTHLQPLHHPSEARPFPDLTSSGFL
Chain of Peroxisome proliferator-activated receptor delta (Homo sapiens) (Q03181 whole entry, looked up): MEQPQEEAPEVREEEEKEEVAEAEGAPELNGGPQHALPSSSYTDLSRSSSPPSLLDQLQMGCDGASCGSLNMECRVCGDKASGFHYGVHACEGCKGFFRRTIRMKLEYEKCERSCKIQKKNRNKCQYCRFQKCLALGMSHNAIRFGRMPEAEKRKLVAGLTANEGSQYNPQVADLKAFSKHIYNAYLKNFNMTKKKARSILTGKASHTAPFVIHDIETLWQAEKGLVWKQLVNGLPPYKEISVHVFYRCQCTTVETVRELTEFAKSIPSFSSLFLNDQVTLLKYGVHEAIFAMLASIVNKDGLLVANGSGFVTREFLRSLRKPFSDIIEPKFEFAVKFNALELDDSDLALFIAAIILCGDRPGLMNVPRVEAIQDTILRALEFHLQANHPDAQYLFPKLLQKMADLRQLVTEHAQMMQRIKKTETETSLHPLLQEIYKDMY
Chain of Peroxisome proliferator-activated receptor gamma (Homo sapiens) (P37231 whole entry, looked up): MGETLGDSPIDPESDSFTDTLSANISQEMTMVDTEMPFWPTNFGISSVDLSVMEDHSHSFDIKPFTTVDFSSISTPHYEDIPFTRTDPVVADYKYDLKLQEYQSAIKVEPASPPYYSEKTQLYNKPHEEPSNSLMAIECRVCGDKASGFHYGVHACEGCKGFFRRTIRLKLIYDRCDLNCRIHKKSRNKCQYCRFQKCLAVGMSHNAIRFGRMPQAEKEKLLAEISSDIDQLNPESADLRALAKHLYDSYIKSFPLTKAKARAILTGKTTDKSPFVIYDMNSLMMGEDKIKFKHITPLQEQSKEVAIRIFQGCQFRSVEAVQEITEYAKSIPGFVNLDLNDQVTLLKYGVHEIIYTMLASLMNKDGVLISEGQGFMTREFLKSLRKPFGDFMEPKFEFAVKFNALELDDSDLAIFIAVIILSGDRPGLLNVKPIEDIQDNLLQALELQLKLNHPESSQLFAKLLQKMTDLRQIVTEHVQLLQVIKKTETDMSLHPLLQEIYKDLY

For `Cc1nnc2n1-c1sc(CCC(=O)N3CCOCC3)cc1C(c1ccccc1Cl)=NC2`, the Potency entry in test [1], in test [4], in [5], in [6], in test [7] and in test [9] was “inactive” throughout. The Potency entry in test [12], in [13] and in test [15] was “inactive” each time. In addition, the outcome in test [2], in test [3], in test [8], in [10], in test [11] and in test [14] was inactive.
Take `NC(=O)c1cc([N+](=O)[O-])cc([N+](=O)[O-])c1`: the Potency entry in test [1], in [16], in test [4], in [6], in test [9] and in test [13] was “inactive” each time. Besides, the Potency entry in test [15] was “inactive”. In addition, the molecule was classed as inactive in test [2], in [3], in test [8], in test [10], in test [11] and in [14]. In addition, the outcome in [17] and in test [18] was inactive.
For `C=C(C)CN(CC)c1c([N+](=O)[O-])cc(C(F)(F)F)cc1[N+](=O)[O-]`, the Potency result in test [1], in [16], in [5], in test [6], in test [7] and in test [9] was “inactive” throughout. The Potency entry in test [13] and in test [15] was “inactive” each time. The call in test [2], in [3], in test [8], in [11], in [19] and in test [14] was inactive.
Regarding `O=[N+]([O-])c1cccc2c([N+](=O)[O-])cccc12`, the Potency entry in [1], in [16], in test [4], in test [6], in test [9] and in test [13] was “inactive” throughout. The Potency entry in test [15] is “inactive”. Also, the molecule was called inactive in test [2], in [3], in [8], in [10], in [11] and in test [14].
As for `Cc1cnc[nH]1`, the Potency result in test [1], in test [16], in test [6], in test [7], in [9] and in test [12] was “inactive” throughout. In addition, the Potency result in [13] and in [15] was “inactive” in each case. The result in [2], in test [3], in test [8], in [10], in test [11] and in test [19] was inactive. In addition, the call in test [20] and in [14] was inactive.
Take `CC(C1CC1)C(O)(Cn1cncn1)c1ccc(Cl)cc1` (stereo not given): the Potency entry in test [1], in test [4], in test [6], in [7], in [9] and in test [15] was “inactive” throughout. The molecule was called inactive in test [2], in test [3], in test [8], in [10], in test [11] and in [19]. Also, the outcome in test [14] and in [17] was inactive.
In the case of `COc1ccc2c(c1OC)CN1CCc3cc4c(cc3C1C2)OCO4` (stereo not given), the Potency in [1] is 403 nM (active). Further, the outcome in test [2], in test [3], in [8], in [11], in test [14] and in test [18] was inactive. The Potency entry in test [16], in test [4], in [6], in [7], in test [13] and in test [15] was “inactive” throughout.
As for `COC(=O)C(c1ccccc1)C1CCCCN1` (stereo not given), the Potency entry in test [1], in test [16], in test [4], in test [6], in test [7] and in test [9] was “inactive” in each case. Further, the Potency entry in test [12], in test [13] and in test [15] was “inactive” each time. Besides, the molecule was classed as inactive in test [2], in test [3], in test [8], in [11], in test [20] and in test [18].
`Cc1ncsc1CCCl`: the Potency result in test [1], in test [5], in [6], in [7], in test [9] and in test [13] was “inactive” throughout. Also, the Potency result in test [15] is “inactive”. The result in [2], in test [3], in test [10], in test [14] and in [18] was inactive.
As for `CC(CCc1ccccc1)NC(C)C(O)c1ccc(O)cc1` (stereo not given), the Potency entry in test [1], in test [6], in test [7], in test [9], in test [13] and in test [15] was “inactive” in each case. Also, the call in [2], in test [3], in test [8], in test [10], in test [11] and in test [14] was inactive. Also, the call in test [17] was inactive.

Source of the values: PubChem BioAssay (Tox21).
